Sampled rows, rich in hits. Any-hit rate of the full collection: about 20%.
Shiga inhibitor – Shiga toxin inhibition; inhibition, % at 38.7 µM; 290,000 compounds, 9.2% hits; Vero cells, Shiga toxin protein synthesis inhibition reporter; in the data active = inhibition mostly above about 28%, no sharp cut-off; inactive = mostly below about 43%; also: 0% is about no effect
Cycloheximide cs – affects cycloheximide protein synthesis inhibition readout, counter-screen | AID 2314 | max response, % | 300,000 compounds, 12% hits | cell reporter, cycloheximide protein synthesis inhibition counterscreen; in the data active = max response mostly above about 13%, no sharp cut-off; inactive = mostly below about 14%; also: read at 38.3 µM for the half of the compounds with a filed dose; 0% is about no effect
HCMV antiviral – human cytomegalovirus inhibition; AID 1259415; HFF cells, HCMV-luciferase reporter, 72 h; stronger effect = lower value; 410,000 compounds, 4.5% hits; activity change, negative = inhibition, % at 57.5 µM; in the data active = activity change below about -60%; inconclusive = no clear call, values can overlap the other calls; inactive = above about -39%; also: % is scaled to controls: 0 for no effect and ±100 for the full control effect
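Cell-based, HFFs, 1000 cells/well, 16 h 37C; cpds in DMSO + HCMV-luc, MOI 1 PFU/cell; 72 h 37C; OneGlo luminescence after 5 min RT; norm. to buffer vs Salinomycin 10uM.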
Pf growth 96h – P. falciparum growth inhibition at 96 hours; 320,000 compounds, 6.9% hits; P. falciparum luciferase reporter growth, 96 h; AID 504834; Potency, µM (doses to about 28.7 µM), for inactives: at the highest dose activity change, negative = inhibition, hits mostly inhibitors; also: potency is read from the fitted curve at half-maximal effect; % is scaled to controls: 0 for no effect and ±100 for the full control effect
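Readout is luminescence from an integrated firefly luciferase in P. falciparum. Red cells, 2% hematocrit and 0.05% parasitemia final, were cultured with compound through two parasite generations (96 hours) at 37 C, 5% CO2.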
Pf growth 48h – P. falciparum growth inhibition at 48 hours (one generation); P. falciparum luciferase growth in erythrocytes, 48 h; Potency, µM (series often up to 28.7 µM), without a hit: at the top dose activity change, negative = inhibition, actives largely listed as inhibitors; 310,000 compounds, 5.9% hits; also: potency is read from the fitted curve at half-maximal effect; % is scaled to controls: 0 for no effect and ±100 for the full control effect
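Firefly luciferase activity from engineered P. falciparum reports growth; inhibitors lower the luminescent signal. Cultures contained 2% hematocrit erythrocytes at 0.1% final parasitemia.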
An asterisk follows results filed as active; ? = inconclusive; · = no result given. Unless noted, calls follow the shape of the dose curve; as a rule, active = well fitted inhibition curve with a large enough effect; inconclusive = small, poorly fitted or top-dose-only effect, or another doubt; inactive = no such curve, though single readings can be large or run the other way.

SMILES	Shiga inhibitor	Cycloheximide cs	HCMV antiviral	Pf growth 96h	Pf growth 48h
O=C(CSc1cn(CC(=O)N2CCOCC2)c2ccccc12)Nc1ccccc1F	·	·	-38	·	·
COc1ccc2c(c1)C(=O)C(=O)N2CC1COc2ccccc2O1 (centres undefined)	16	4	-82*	-17%	?
CCn1cc(Cl)c(C(=O)Nc2cccc(C(F)(F)F)c2)n1	58*	32*	7	2.6µM*	174%
c1ccc(-c2cc(-c3nc(-c4ccccn4)no3)c3ccccc3n2)cc1	·	·	-16	·	·
COC(=O)c1cc(S(=O)(=O)N2CCN(c3cccc(C)c3)C(C)C2)cn1C (centres undefined)	·	·	-9	·	·
CCCCCC(=O)NN=C1CCN(Cc2ccccc2)CC1	2	0	-30	1%	1%
Cc1ccccc1NC(=O)COc1ccc(S(=O)(=O)N2CCCC2)cc1C	-13	-1	59	17%	8%
COc1cccc(CNC(=O)Cn2cccc2C(=O)c2ccccc2C)c1	60	21*	4	?	7%
CCOC(=O)C1CCCN(c2ncnc3c2[nH]c2cccc(OC)c23)C1 (centres undefined)	-16	0	·	·	12µM*
Cc1cc2cc(C(c3nnnn3C(C)(C)C)N(Cc3ccco3)CC3CCCO3)c(=O)[nH]c2cc1C (centres undefined)	18	1	-18	?	?
Cc1ccc(S(=O)(=O)N2C[C@H]3n4c(=O)ccc(=O)n4C[C@H](OC(=O)Nc4cccs4)[C@@]3(O)C2)cc1	·	·	5	·	·
COc1ccc(OC)c(NC(=O)CSc2nnc3ccc4ccccc4n23)c1	·	·	-15	·	·
Cc1ccc(NC(=S)N(Cc2cccs2)Cc2cc3cccc(C)c3[nH]c2=O)cc1	-7	-1	?	7.4µM*	-28%
CCn1nc(C)c(/C=N/NC(=O)c2ccoc2C)c1C	70	25*	104	357%	207%
COc1ccc(NC2CCCN(C(=O)c3c(C)noc3C)C2)cc1 (centres undefined)	-15	-3	32	1.9µM*	?
Cc1ccc([N+](=O)[O-])cc1-c1ccc(/C=C(\C#N)c2[nH]nc(N)c2C#N)o1	28	20*	?	108%	?
C#Cc1cccc(Nc2ncnc3cc(OCCOC)c(OCCOC)cc23)c1	·	·	·	6µM*	13µM*
Cc1nn(CCCC(=O)NCc2ccco2)c(=O)c2nn(-c3ccccc3)c(C)c12	-3	-1	?	-8%	-22%
COc1cc(C=O)ccc1OCc1ccccc1Br	74*	61*	60	36%	113%
O=C(NNC(=S)Nc1ccccc1)c1cccnc1	28*	20*	55	48%	92%
O=C(CCl)Nc1cccn2ncnc12	-14	6	-60*	·	10µM*
Cc1cc(C)cc(OCCSc2nc3ccc(NC(=O)c4cccs4)cc3s2)c1	·	·	-22	·	·
Cc1onc(-c2ccccc2)c1C(=O)NC(=S)NNC(=O)c1ccccc1O	4	-3	-70*	?	?
COc1ccc(C2=Nn3c(nnc3-c3ccccc3Cl)SC2)cc1OC1CCOC1 (centres undefined)	·	·	20	·	·
CCOC(=O)CC1(C)N(S(=O)(=O)c2ccc(C)cc2)c2ccccc2N1S(=O)(=O)c1ccc(C)cc1	·	·	-2	·	·
SMILES	Shiga inhibitor	Cycloheximide cs	HCMV antiviral	Pf growth 96h	Pf growth 48h
O=C(/C=C/c1cccs1)NCc1ccccc1	41	35*	-39	109%	96%
COc1ccc(NC(=S)N(C)CC2COc3ccccc3O2)cc1 (centres undefined)	73*	24*	-3	40%	40%
COc1ccc2[nH]cc(C(=O)CN3CCC(C)CC3)c2c1	76*	35*	162	?	61%
COC(=O)CN1C(c2ccccc2)=Nc2ccc(Cl)cc2C1c1ccccc1 (centres undefined)	-4	-7	27	?	?
O=C(/C=C/c1cccc(F)c1)c1ccc(N2CCOCC2)cc1	99*	50*	60	-8%	241%
O=[N+]([O-])c1ccccc1OCCOCCOc1cccc2cccnc12	-5	1	-13	-14%	-3%
COc1cccc(C2CC(c3ccc(Cl)cc3)Nc3nc(N)nn32)c1 (centres undefined)	2	4	0	63%	39%
COc1ccccc1N1CCN(C(=O)Cn2c(=O)n3nc(-c4ccc(C)cc4)nc3c3ccccc32)CC1	·	·	15	·	·
Cc1ccc(NC(=O)/C=C/c2cccs2)c([N+](=O)[O-])c1	63*	41*	116	12%	161%
O=C(NCc1ccc2c(c1)OCO2)C1CCN(S(=O)(=O)N2CCCCC2)CC1	-4	-4	102	15%	11%
CC1CCN(Cc2c(O)ccc3c(=O)c(-c4nc5ccccc5s4)c(N)oc23)CC1	-5	10	38	?	0.26µM*
CCn1c(O)c(C=NC2CCCC(C)C2C)sc1=S (centres undefined)	110*	51*	8	?	-7%
CCCCc1cc(=O)oc2cc(OCC(=O)Nc3cccnc3)c(Cl)cc12	14	-2	-14	-27%	16%
CCOc1ccc2[nH]c(=O)c(CN(Cc3cccs3)C(CC)c3nnnn3C(C)(C)CC)cc2c1 (centres undefined)	-9	-3	?	·	0.93µM*
CC(=O)N(Nc1ccccc1)c1ccccc1	-7	-7	-10	365%	8%
CCc1ccc(N(CC(=O)NCc2ccc3c(c2)OCO3)C(=O)c2csnn2)cc1	16	2	58	4%	-4%
CCOc1ccccc1NC(=O)/C(C#N)=C/c1c(C)nn(-c2ccc(F)cc2)c1Cl	85*	47*	-10	21%	-16%
O=C(ONC1=NCCCCC1)c1ccc(Cl)cc1	37	17*	31	·	?
CCN1CCN(c2cc(C)c3cc(NC(=O)CCC(=O)Nc4ccc(OC)cc4OC)ccc3n2)CC1	-11	-4	-29	?	13µM*
CCC(=O)N1CCN(c2ccc(NC(=O)c3ccc([N+](=O)[O-])o3)cc2Cl)CC1	-35	-23	-96*	14%	?
CN1C(=O)C(C)(C)c2cc(S(=O)(=O)N3CCCC(C(=O)NCc4ccc(F)cc4)C3)ccc21 (centres undefined)	6	-2	-4	10µM*	?
Cc1cc(NC(=O)COC(=O)c2ccc(Cl)cc2)no1	·	·	16	·	·
CCN1C(=O)[C@H]2[C@@H](c3ccc(-c4ccc(Cl)c(Cl)c4)cc3)N[C@@](Cc3ccccc3)(C(=O)OC)[C@H]2C1=O	·	·	23	?	?
N/C(=N\O)C1COc2ccccc2O1 (centres undefined)	4	0	33	44%	-10%
Cn1cc(C(=O)c2cccc(Cl)c2)cc1/C=N\O	39	33*	10	28%	77%
COc1ccc(CN2CCN(CCc3ccccc3)C(CCO)C2)c(O)c1 (centres undefined)	-8	-2	-10	18%	10µM*
COc1cccc(-c2onc3ccc(C4(C)OCCO4)cc23)c1	31	26*	-35	?	44%
CCCCn1c(CNC(=O)c2ccc(OC)cc2)nnc1SCC(=O)Nc1ccccc1	·	·	2	·	·
